# From ChEMBL document CHEMBL1157539, “Thousands of chemical starting points for antimalarial lead identification” (Nature, 2010)
# Experiments:
# Format in all cases: functional
# Plasmodium falciparum [1] = experiment: GSK_TCMDC: Inhibition of Plasmodium falciparum 3D7 in whole red blood cells, using parasite LDH activity as an index of growth. Test compounds present at 2uM
# Plasmodium falciparum [2] = experiment: GSK_TCMDC: Inhibition of Plasmodium falciparum Dd2 in whole red blood cells, using parasite LDH activity as an index of growth. Test compounds present at 2uM
# HepG2 = experiment: GSK_TCMDC: Percent inhibition of human HepG2 cell line. Test compounds present at 10uM.
SMILES,Inhibition (Plasmodium falciparum [1]),Inhibition (Plasmodium falciparum [2]),Inhibition (HepG2)
CCNc1cc(C(=O)N[C@@H](Cc2ccccc2)[C@H](O)CNC23CC4CC(CC(C4)C2)C3)cc(N2CCCCS2(=O)=O)c1.Cl,98%,99%,3%
Cc1cc(Nc2cccc(Cl)c2)nc2ccc(NC(=O)c3ccc(=O)[nH]c3)cc12,100%,23%,12%
CCOc1ccc(C(C)NC(=O)c2cc(Cl)ccc2OC)cc1OCC (stereo not drawn),100%,99%,0%
N#CCSc1nnc(-c2ccccc2)c2ccccc12,84%,73%,5%
Cl.N#Cc1ccc2c(c1)CCN(CCC1CCC(NC(=O)c3ccc(-c4ccccc4)s3)CC1)CC2 (stereo not drawn),99%,36%,6%
COc1ccc2nccc(N3CCC(NCCNCc4ccc5c(n4)NC(=O)CO5)C3)c2n1.Cl (stereo not drawn),100%,47%,0%
COc1ccc(Cc2c(N)nc3nc(N)nc(N)c3c2C)cc1.Cl,94%,3%,64%
CC[C@H](C)CNC(=O)c1cccc(-c2cccc(CN3CCC(N4CCCC4)CC3)c2)n1.O=C(O)C(F)(F)F,100%,86%,9%
Cn1cccc1CCNCc1ccc(-c2cccc(-c3nc4ccccc4[nH]3)c2)cc1.O=C(O)C(F)(F)F,88%,66%,1%
CC1CN(Cc2cccc(C#N)c2)CCN1c1ccc(NC(=O)c2cccs2)cc1.O=C(O)C(F)(F)F (stereo not drawn),94%,93%,4%
CCOc1ccccc1C(=O)Nc1cccc(-c2nc3ncccn3c2C)c1,92%,88%,0%
O=C(O)C(F)(F)F.O=S(=O)(NCCN1CCCC1)c1ccc(-c2cccc(CNCc3ccsc3)c2)s1,90%,43%,42%
COc1ccc2ncc(Cl)c(CCN3CCC(NCc4ccc5c(n4)NC(=O)CS5)CC3)c2c1.Cl,100%,34%,26%
Cn1c(NC(=O)C2CCC(CNC(=O)c3ccc(O)c(-c4cccc([N+](=O)[O-])c4)c3)CC2)nc2ccccc21 (stereo not drawn),95%,97%,6%
Cc1nc2nc(N)nc(N)c2c(C)c1Cc1ccc(C(F)(F)F)cc1.Cl,96%,22%,57%
COc1ccc(-c2ccc(NC(=O)c3cccc(C#N)c3)cc2)cc1CN(C)C.O=C(O)C(F)(F)F,100%,10%,11%
CCCCc1cc(NCc2ccncc2)nc(Nc2cccc(OC)c2)n1,100%,56%,41%
COc1ccc2nccc([C@@H](O)CN3CCC(NCc4cn5cc(F)ccc5n4)CC3)c2c1.O=C(O)C(=O)O,96%,5%,19%
N=C(N)CCN(Cc1ccc(Cl)cc1)c1ccc(Cl)cc1,96%,92%,22%

SMILES,Inhibition (Plasmodium falciparum [1]),Inhibition (Plasmodium falciparum [2]),Inhibition (HepG2)
CC(O)C(=O)O.CCOc1ccc2nc3cc(N)ccc3c(N)c2c1,98%,70%,8%
COc1ccc2nccc([C@@H](O)CN3CCC(NCc4cc5cc(C)ccc5s4)CC3)c2c1.O=C(O)C(=O)O,92%,74%,13%
COc1ccc2[nH]ccc(=NN=Cc3cccnc3)c2c1,100%,84%,0%
CC(C)(C)c1ccc(CNC(=O)/C=C/c2ccc(-c3nc4cc(C(C)(C)C)ccc4[nH]3)cc2)cc1,100%,66%,35%
O=C(Nc1ccc(-c2ccccc2)s1)N[C@H]1CCN(Cc2ccc(OCCCN3CCCCC3)cc2)C1,100%,40%,5%
N=C(N)Nc1nc(CCCCCCCCc2csc(NC(=N)N)n2)cs1,100%,28%,27%
CCC[C@@H]([C@@H](CC(C)C)C(=O)N[C@H](C(=O)Nc1nccs1)C(C)(C)SCCNC(=O)OCC)N(O)C=O,95%,97%,0%
O=C(N[C@@H](Cc1ccccc1)[C@H](O)CNC1CCCCC1)c1cc(C2CCCC2)cc(N2CCCC2=O)c1,100%,98%,17%
Nc1[nH]c2ccccc2c(=O)c1-c1nc2ccccc2s1,97%,–,16%
CC(C)(C)c1cc(Cl)cc(C(=O)Nc2cc([N+](=O)[O-])ccc2Cl)c1O,91%,–,79%
CCCN1CCN(CCNc2c3ccccc3nc3ccccc23)CC1,88%,–,13%
COc1ccc(Cl)cc1N1CCN(CCCNC(=O)c2ccc(-c3nc4c(C)cccc4[nH]3)s2)CC1,98%,–,0%
O=C(O)C(F)(F)F.Oc1ccc(CNCC2CCN(CC3CCCCC3)CC2)cc1,82%,–,9%
CC(C)CN1C(=O)C(c2ccc(F)c(F)c2)=C(O)C1c1ccccc1 (stereo not drawn),94%,–,0%
Cc1ccccc1Oc1ccc(Nc2ccnc(Nc3cccc(C(N)=O)c3)n2)cc1C(F)(F)F.Cl,81%,–,9%
C=CCOc1cc(Cc2cnc(N)nc2N)cc(OC)c1OC.Cl,81%,–,0%
O=C(NNC(=O)c1ccc(CN2CCC(c3nc4ccccc4[nH]3)CC2)cc1)Nc1ccc(Oc2ccccc2)cc1.O=C(O)C(F)(F)F,86%,–,0%
NC(=O)c1sc(-n2cnc3ccc(C(=O)NCCN4CCOCC4)cc32)cc1OCc1ccccc1C(F)(F)F.O=CO,81%,–,0%
N=C(N)c1nc2ccccc2s1,87%,–,1%
